Sampled rows, rich in hits. Any-hit rate of the full collection: about 3.3%.
PNC assembly inh = perinucleolar compartment assembly inhibition; 140,000 compounds, 3.1% hits; AID 2417; PC3M PTB-GFP, PNC prevalence imaging, 16 h; active compounds read low; activity change (PNC), negative = inhibition, % at 10 µM;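 active means readout at or below -70, meaning at least 70% loss of cells showing the perinucleolar compartment, a nuclear body marking cancer cells; inconclusive means readout between -30 and a set limit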;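 further: plate controls were DMSO wells for no effect and camptothecin positive control wells for full effect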
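Read-out is percentage of cells bearing a perinucleolar compartment, from automated 20x imaging of fixed, Hoechst-stained PC3M PTB-GFP cells. Cells were seeded 4 h, then exposed 16 h to compound (23 nl of library stock) in duplicate plates.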
12-hLO inh = blocks human 12-lipoxygenase activity; P18054; Potency, µM (series often up to 57.1 µM), without a hit: at the highest dose activity change, negative = inhibition, hits mostly inhibitors; 150,000 compounds, 0.12% hits; AID 1452; purified 12-hLO, xylenol orange hydroperoxide absorbance; further: potency means the concentration at half of the fitted maximal effect; on the % scale 0 is the no-effect control and ±100 the full control effect; nearly all actives have a fitted effect of over 55% in size
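Purified human 12hLO (150 nM), preincubated 15 min with compound, then 40 uM arachidonic acid for 30 min, room temperature, Hepes pH 7.0 with 0.01% Triton X-100. Hydroperoxide detected by ferrous iron/xylenol orange; 573/405 nm absorbance ratio gives reaction progress.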
HTT aggregate = inhibitors of mutant huntingtin aggregate formation in PC12 cells; AID 1688; 220,000 compounds, 1.1% hits; PC12 HttQ103-GFP aggregates, Acumen cytometry, 40 h; Potency, µM (highest dose often 46.1 µM), without a hit: top-dose activity change, negative = inhibition, usual class: inhibitors; further: potency means the concentration at half of the fitted maximal effect; on the % scale 0 is the no-effect control and ±100 the full control effect; nearly all actives have a fitted effect of over 60% in size
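Steps: seed 1500 PC12 HTTQ103-GFP cells/well; add tebufenozide, 100 nM final; add compound titration; add ATPLite reagent; quantify GFP aggregates by laser scanning cytometry.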
NPSR antag = blocks cAMP signaling of the human neuropeptide S receptor; 220,000 compounds, 1% hits; Q6W5P4; Potency, µM (highest dose often 38.3 µM), for inactives: top-dose activity change, negative = inhibition, hits mostly inhibitors; CHO-NPSR cells, cAMP TR-FRET, antagonist mode; further: potency means the concentration at half of the fitted maximal effect; on the % scale 0 is the no-effect control and ±100 the full control effect; nearly all actives have a fitted effect of over 50% in size
Target sequence (Q6W5P4 whole entry, looked up): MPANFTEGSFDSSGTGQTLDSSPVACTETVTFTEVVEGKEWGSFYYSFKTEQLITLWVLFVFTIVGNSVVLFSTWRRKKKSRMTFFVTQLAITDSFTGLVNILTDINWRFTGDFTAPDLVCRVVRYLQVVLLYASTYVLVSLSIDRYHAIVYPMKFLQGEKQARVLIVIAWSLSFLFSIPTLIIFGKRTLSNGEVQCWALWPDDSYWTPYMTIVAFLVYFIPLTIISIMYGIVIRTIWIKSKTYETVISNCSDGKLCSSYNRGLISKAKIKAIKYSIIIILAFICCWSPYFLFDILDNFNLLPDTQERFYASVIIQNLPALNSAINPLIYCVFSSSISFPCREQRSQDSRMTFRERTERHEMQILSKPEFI
IMPase cell inh = cell-permeable inhibitors of inositol monophosphatase (IMPase) | CHO-M1 cells, IP1 accumulation, HTRF TR-FRET ratio | inhibition (IP1 accumulation), % at 46.1 µM | 120,000 tested, under 10 active | AID 901; active means well fitted curve in the direction sought with a large enough effect in the signal ratio, not every such curve was filed as active; inconclusive means small, poorly fitted or top-dose-only effect, or a change in a side signal; inactive means no such curve, though single readings can be large or run the other way; the % refers to the signal ratio;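 further: cells stimulated with carbachol in lithium chloride buffer; plate controls were DMSO basal wells for no effect and reference inhibitor wells for full effect; higher means more IMPase inhibition seen as more IP1 and lower FRET ratio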
Target sequence (P97697 whole entry, looked up): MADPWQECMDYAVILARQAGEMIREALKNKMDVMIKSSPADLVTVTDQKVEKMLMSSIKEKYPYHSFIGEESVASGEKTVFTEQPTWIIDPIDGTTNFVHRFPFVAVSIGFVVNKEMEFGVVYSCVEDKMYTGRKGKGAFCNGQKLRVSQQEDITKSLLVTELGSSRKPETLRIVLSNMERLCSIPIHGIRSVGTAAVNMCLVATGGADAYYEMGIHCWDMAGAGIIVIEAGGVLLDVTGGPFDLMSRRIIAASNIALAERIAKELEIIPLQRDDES
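Carbachol-driven Gq signalling in CHO-M1 cells (2000/well) generates IP1. Compounds that block IMPase raise IP1 and so reduce the FRET signal from Eu-anti-IP1 and d2-IP1 after a 10 min room-temperature lysis.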
HTT ATP protect = Huntington cell model cytoprotection by ATP luminescence | PC12 HTT-Q103 induced, cytoprotection, ATP luminescence, 40 h | Potency, µM (titrated, usually from 56.4 µM), for the others: cytoprotection (ATP increase), hits mostly activators | 230,000 compounds, 0.14% hits | AID 1471; further: potency means the concentration at half of the fitted maximal effect; % of control where 0% means no effect; nearly all actives have a fitted effect of over 45% in size
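Stable PC12 Q103-GFP cells in serum-supplemented, phenol red-free DMEM; induction by tebufenozide at 100 nM final; compound dose series; cell viability quantified luminescently from ATP.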
* marks the source's active call; other numbers are inactive results; ? = inconclusive; / = no result shown; [ ] = dose if it differs, or a comment. Unless noted, the call rests on the fitted dose curve; in most records, active means well fitted curve in the direction sought with a large enough effect; inconclusive means small, poorly fitted or top-dose-only effect, or another doubt; inactive means no such curve, though single readings can be large; an effect the other way counts as inactive or inconclusive.

SMILES | PNC assembly inh | 12-hLO inh | HTT aggregate | NPSR antag | IMPase cell inh | HTT ATP protect
O=c1ccc2cc(O[C@@H]3O[C@@H](CO)[C@@H](O)[C@@H](O)[C@H]3O)c(O)cc2o1 | / | / | / | / | / | -2%
CCCCn1c(O)c(C=NC2CC3CCC2(C)C3(C)C)c(=O)[nH]c1=O (centres undefined) | -4 | -6% | 13µM* | ? | -10[1.84 µM] | 5%[10 µM]
N[C@H](Cn1ccc(=O)[nH]c1=O)C(=O)O | / | -6% | / | / | -1 | -20%[1.9 µM]
COC(=O)C1(O)CC2OC1(C)n1c3ccccc3c3c4c(c5c6ccccc6n2c5c31)C(=O)NC4 (centres undefined) | / | -2%[0.00818 µM] | / | / | / | -319%[10 µM]
CSC1=NP(=S)(SC)N2CCCC2=C1C#N (centres undefined) | 8 | -2% | 3% | -8%[46.1 µM] | -2 | 5%[0.074 µM]
O=C(c1cn(Cc2ccccc2)c2ccccc12)C1CC1 | / | / | -16% | 10µM* | / | -73%
CN1CCc2nc3sc(C#N)c(N)c3c(-c3cccs3)c2C1 | 6 | -13% | -4% | 13µM* | 12 | 13µM*
CC12CC(c3ccccc3O1)C(C(=O)OCc1ccccc1)C(=O)N2 (centres undefined) | -119* | -1% | -8% | -15% | 15 | -16%[10 µM]
CC1CCCN(C(=O)c2ccc(N3CC4CC(C3)c3cccc(=O)n3C4)c([N+](=O)[O-])c2)C1 (centres undefined) | -116* | -2% | -16% | 12% | / | 7%[10 µM]
CCOC(=O)c1c(C)c(P(=S)(N2CCOCC2)N2CCOCC2)n(C)c1C | -121* | -3% | 12% | -1%[46.1 µM] | 8 | -15%
CCc1ccc(N2C(=O)NC(=O)/C(=C\C=C\c3ccco3)C2=O)cc1 | / | / | 44%[9.22 µM] | 10µM* | / | -30%[10 µM]
Cc1ccccc1N1C(=O)NC(=O)/C(=C/c2ccc(N3CCOCC3)o2)C1=O | / | / | 5%[9.22 µM] | 12% | / | 9%[10 µM]
CC(C)N[C@@H](C)Cc1ccc(I)cc1 | / | -3% | / | / | 11 | 20%[1.9 µM]
CCCCCc1nc2c(c(=O)c3ccccc3n2C)c(=O)n1C1CCCCCC1 | ? | 7% | -26% | 10µM* | -2 | 13%[10 µM]
COc1cc2c(cc1OC)-c1c(OC)c(OC)c(OC)c3ccnc(c13)C2=O | -101* | -1% | 11µM* | -5% | / | /
Cn1c(=O)cc(OCC(=O)N2CCC3(CC2)OCCO3)c2ccccc21 | -95* | 0% | 7% | -9%[46.1 µM] | -3 | 26%[10 µM]
COc1ccc(OCC(=O)N2CCN(Cc3cccc(OC)c3OC)CC2)cc1 | / | / | / | / | -3 | /
O=S(=O)(NCCO)c1cc[c]([Sb](=[O])([OH])[OH])cc1 | / | 4%[11.4 µM] | / | / | / | -4%[10 µM]
CCC(C)C(=O)OC1C(O)C2C(CN3CC(C)CCC3[C@]2(C)O)C2C[C@]34O[C@@]5(O)C(OC(=O)C(C)(O)CC)CCC3(C)C5C(OC(C)=O)C(OC(C)=O)C4[C@@]21O (some centres undefined) | / | -4% | / | / | / | 1.4µM*
CCC(=Nc1ccc(OC)cc1OC)c1c(O)[nH]c(=O)[nH]c1=O | -96* | -6% | -13% | -4%[46.1 µM] | 3 | -17%
COC(=O)[C@]1(C)C[C@H]1[C@H](NP(=O)(c1ccccc1)c1ccccc1)c1ccccc1 | 56 | -3% | 4% | 13µM* | / | -3%
COC1=C[C@H]2[C@@H]3Cc4ccc(OC)c(O)c4[C@@]2(CCN3C)CC1=O | / | / | / | / | / | 15%
O=C(NC1(C(F)(F)F)Oc2ccccc2O1)N1CCC2(CC1)OCCO2 | -119* | -9% | ? | 10% | -4 | -27%[10 µM]
COc1ccc(OCC(=O)N2CCN(Cc3c[nH]c4ccccc34)CC2)cc1 | 6 | -10% | 11µM* | -4%[46.1 µM] | 1 | -71%[10 µM]
O=C1C2CC=CCC2C(=O)N1SC(Cl)(Cl)Cl (centres undefined) | / | -20% | 14µM* | / | / | -99%
SMILES | PNC assembly inh | 12-hLO inh | HTT aggregate | NPSR antag | IMPase cell inh | HTT ATP protect
CCOC(=O)c1ccc(NC(=O)C2C3C=CC(O3)C2C(=O)O)cc1 (centres undefined) | -91* | -2% | 0% | -12%[46.1 µM] | 0 | 30%
CCC(C)C(=O)OC1C(O)C2C(CN3CC(C)CCC3[C@]2(C)O)C2C[C@]34O[C@@]5(O)C(OC(=O)C(C)(O)C(C)O)CCC3(C)C5C(OC(C)=O)C(OC(C)=O)C4[C@@]21O (some centres undefined) | / | -1% | / | / | / | 6%
O=C(Cc1ccccc1)N1CCN(Cc2c[nH]c3ccccc23)CC1 | -23 | -13% | 13µM* | 3%[46.1 µM] | 5 | -73%[10 µM]
C[C@]12Cc3cn4c(nc3C=C1CC[C@H]1[C@@H]2CC[C@@]2(C)[C@H]1CC[C@@]2(O)C#N)nc1ccccc14 | / | -7% | / | / | 2 | -1%[1.9 µM]
CC(=O)OCC1=C(C(=O)[O-])N2C(=O)[C@@H](NC(=O)CCC[C@@H](N)C(=O)[O-])[C@@H]2SC1.[Zn+2] | / | -5% | / | / | 6 | -9%[1.9 µM]
O=C1C=CC(=O)c2c1ccc1c2ccc2ccccc21 | / | ? | / | / | -1[20.6 µM] | -1%[40.3 µM]
O=C1C(Cl)=C(Cl)C(=O)C(Cl)=C1Cl | / | ? | / | / | / | -301%
CCC(=NCCC(c1ccccc1)c1ccccc1)c1c(O)[nH]c(=O)[nH]c1=O | -96* | -2% | ? | -15% | / | 22%[10 µM]
O=C(COc1ccccc1)N1CCN(Cc2c[nH]c3ccccc23)CC1 | 24 | -6% | 16µM* | 8%[46.1 µM] | -3 | -19%
CN1CCc2cc3c(cc2[C@@H]1[C@H]1OC(=O)c2c1ccc1c2OCO1)OCO3 | / | / | / | / | / | 2%
Cc1ccc(N2C(=O)NC(=O)/C(=C/C=C/c3ccco3)C2=O)cc1 | ? | -12% | ? | -53% | -6 | -5%[10 µM]
O=C1NC(=O)N(c2ccccc2)C(=O)/C1=C\C=C\c1ccccc1 | / | / | 2%[9.22 µM] | ? | / | -30%[10 µM]
CN1C2CCC1/C(=C/c1ccccn1)C(=O)/C2=C\c1ccccn1 | -109* | -1% | ? | -20% | / | /

Screens as filed in PubChem.
